# From PMC7862700, “An all-to-all approach to the identification of sequence-specific readers for epigenetic DNA modifications on cytosine”
# Assays:
# Test in all cases: DAPPL (digital affinity profiling via proximity ligation, sequencing); 10 mM Tris-HCl pH 7.5, 50 mM NaCl, 1 mM DTT, 4% glycerol, room temperature, 30 min; GST-TFs on glutathione beads, 16-mer random dsDNA library, 0.1% formaldehyde crosslink after washing; high values mean tight binding
# FEV = target: T1, FEV (Homo sapiens, UniProt Q99581 1-238); conditions: protein: recombinant; tags: N-terminal GST; dsDNA, one strand shown
# T1 sequence: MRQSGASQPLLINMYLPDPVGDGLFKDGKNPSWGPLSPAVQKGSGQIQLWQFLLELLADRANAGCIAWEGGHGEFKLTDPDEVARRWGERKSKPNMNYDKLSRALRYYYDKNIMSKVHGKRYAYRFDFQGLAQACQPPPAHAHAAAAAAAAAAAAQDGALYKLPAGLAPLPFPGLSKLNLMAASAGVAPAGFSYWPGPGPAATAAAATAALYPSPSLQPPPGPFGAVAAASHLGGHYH
# Method in brief: (§1)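 Yeast served to express human transcription factors as GST fusions, which were then captured on glutathione beads and labelled with DNA barcodes. Pooled with a tag-only sample, they were incubated with 200 nmole of a 16-mer random double-stranded DNA library for 30 min at room temperature in Tris/NaCl/DTT/glycerol buffer, washed, crosslinked with 0.1% formaldehyde, ligated by proximity, amplified by PCR and sequenced. Dividing each hexamer's read frequency for a factor by its frequency for the tag-only sample gives the binding signal.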
# ETV5 = ETV5 (Homo sapiens, UniProt P41161 1-510); conditions: protein: recombinant; tags: N-terminal GST; dsDNA, one strand shown
# Method in brief: as §1
# HSF1 = HSF1 (Homo sapiens, UniProt Q00613 1-529); conditions: protein: recombinant; tags: N-terminal GST; chain copies: 3; dsDNA, one strand shown
# Method in brief: as §1
# SPIC = target: T2, SPIC (Homo sapiens, UniProt Q8N5J4 1-248); conditions: protein: recombinant; tags: N-terminal GST; dsDNA, one strand shown
# T2 sequence: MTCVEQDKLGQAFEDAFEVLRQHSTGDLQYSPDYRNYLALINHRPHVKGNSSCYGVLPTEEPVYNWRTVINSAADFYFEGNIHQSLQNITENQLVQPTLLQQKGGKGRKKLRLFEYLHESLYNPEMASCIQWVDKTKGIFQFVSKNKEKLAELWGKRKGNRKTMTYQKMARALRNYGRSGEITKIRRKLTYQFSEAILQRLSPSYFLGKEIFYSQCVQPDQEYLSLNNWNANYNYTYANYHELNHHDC
# Method in brief: as §1
# ELF4 = ELF4 (Homo sapiens, UniProt Q99607 1-663); conditions: protein: recombinant; tags: N-terminal GST; dsDNA, one strand shown
# Method in brief: as §1
# ELK4 = target: T3, ELK4 (Homo sapiens, UniProt P28324-2 1-405); conditions: protein: recombinant; tags: N-terminal GST; dsDNA, one strand shown
# T3 sequence: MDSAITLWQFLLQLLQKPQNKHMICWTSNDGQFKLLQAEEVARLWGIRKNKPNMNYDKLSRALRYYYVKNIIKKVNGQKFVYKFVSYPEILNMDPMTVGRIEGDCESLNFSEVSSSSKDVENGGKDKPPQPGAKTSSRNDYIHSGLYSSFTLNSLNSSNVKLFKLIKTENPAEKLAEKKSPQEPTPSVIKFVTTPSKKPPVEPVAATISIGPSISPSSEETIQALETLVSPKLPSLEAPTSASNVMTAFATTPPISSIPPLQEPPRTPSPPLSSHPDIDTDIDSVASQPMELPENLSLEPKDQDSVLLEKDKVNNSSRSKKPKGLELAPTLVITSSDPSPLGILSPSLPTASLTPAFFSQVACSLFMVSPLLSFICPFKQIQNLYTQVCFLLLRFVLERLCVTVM
# Method in brief: as §1
# ETV2 = target: T4, ETV2 (Homo sapiens, UniProt O00321 1-342); conditions: protein: recombinant; tags: N-terminal GST; dsDNA, one strand shown
# T4 sequence: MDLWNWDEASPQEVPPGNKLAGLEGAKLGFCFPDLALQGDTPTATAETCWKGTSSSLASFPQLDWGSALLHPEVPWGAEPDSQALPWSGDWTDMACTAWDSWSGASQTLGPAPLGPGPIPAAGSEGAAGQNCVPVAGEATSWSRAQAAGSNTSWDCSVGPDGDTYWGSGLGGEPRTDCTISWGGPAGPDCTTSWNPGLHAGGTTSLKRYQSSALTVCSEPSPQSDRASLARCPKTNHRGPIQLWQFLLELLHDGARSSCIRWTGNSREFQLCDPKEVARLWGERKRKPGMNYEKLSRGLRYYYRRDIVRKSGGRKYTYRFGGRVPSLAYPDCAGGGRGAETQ
# Method in brief: as §1
# ELF3 = target: T5, ELF3 (Homo sapiens, UniProt P78545 1-371); conditions: protein: recombinant; tags: N-terminal GST; dsDNA, one strand shown
# T5 sequence: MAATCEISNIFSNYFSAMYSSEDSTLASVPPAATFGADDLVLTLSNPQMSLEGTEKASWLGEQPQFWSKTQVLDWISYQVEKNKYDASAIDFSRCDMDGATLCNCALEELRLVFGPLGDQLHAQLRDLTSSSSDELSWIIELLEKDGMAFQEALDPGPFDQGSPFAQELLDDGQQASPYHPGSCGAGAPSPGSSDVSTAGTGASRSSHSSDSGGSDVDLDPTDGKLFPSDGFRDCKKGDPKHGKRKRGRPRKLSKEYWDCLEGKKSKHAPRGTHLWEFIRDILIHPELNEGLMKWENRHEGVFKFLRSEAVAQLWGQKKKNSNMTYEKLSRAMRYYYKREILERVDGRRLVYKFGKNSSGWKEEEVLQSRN
# Method in brief: as §1
# CRX = CRX (Homo sapiens, UniProt O43186 1-299); conditions: protein: recombinant; tags: N-terminal GST; dsDNA, one strand shown
# Method in brief: as §1
# ETV1 = ETV1 (Homo sapiens, UniProt P50549 1-477); conditions: protein: recombinant; tags: N-terminal GST; dsDNA, one strand shown
# Method in brief: as §1
# ERF = target: T6, ERF (Homo sapiens, UniProt P50548 1-548); conditions: protein: recombinant; tags: N-terminal GST; dsDNA, one strand shown
# T6 sequence: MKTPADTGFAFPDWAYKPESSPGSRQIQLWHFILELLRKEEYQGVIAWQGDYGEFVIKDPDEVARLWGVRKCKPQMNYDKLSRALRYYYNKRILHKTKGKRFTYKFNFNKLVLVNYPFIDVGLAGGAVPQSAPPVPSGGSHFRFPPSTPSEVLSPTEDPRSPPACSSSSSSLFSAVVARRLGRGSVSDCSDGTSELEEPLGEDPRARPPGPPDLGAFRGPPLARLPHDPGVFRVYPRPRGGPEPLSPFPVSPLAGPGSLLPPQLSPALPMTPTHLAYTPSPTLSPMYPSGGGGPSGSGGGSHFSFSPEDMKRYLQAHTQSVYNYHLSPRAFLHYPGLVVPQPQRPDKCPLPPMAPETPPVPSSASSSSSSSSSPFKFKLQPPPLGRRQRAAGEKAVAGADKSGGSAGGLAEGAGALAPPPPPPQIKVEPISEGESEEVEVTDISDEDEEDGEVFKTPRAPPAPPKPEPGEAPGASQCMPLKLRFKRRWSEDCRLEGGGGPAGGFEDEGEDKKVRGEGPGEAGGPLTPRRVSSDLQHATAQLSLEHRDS
# Method in brief: as §1
# ETV3L = target: T7, ETV3L (Homo sapiens, UniProt Q6ZN32 1-361); conditions: protein: recombinant; tags: N-terminal GST; dsDNA, one strand shown
# T7 sequence: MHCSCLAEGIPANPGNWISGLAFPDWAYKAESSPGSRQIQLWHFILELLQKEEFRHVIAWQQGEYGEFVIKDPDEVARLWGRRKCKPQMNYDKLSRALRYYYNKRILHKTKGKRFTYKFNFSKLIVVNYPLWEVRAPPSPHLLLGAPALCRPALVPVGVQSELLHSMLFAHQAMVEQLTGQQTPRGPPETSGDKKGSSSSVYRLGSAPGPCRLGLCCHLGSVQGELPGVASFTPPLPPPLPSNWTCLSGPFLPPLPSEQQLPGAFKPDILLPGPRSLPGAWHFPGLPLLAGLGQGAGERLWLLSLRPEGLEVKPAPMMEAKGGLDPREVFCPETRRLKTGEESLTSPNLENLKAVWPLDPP
# Method in brief: as §1
# ETS2 = target: T8, ETS2 (Homo sapiens, UniProt P15036 1-469); conditions: protein: recombinant; tags: N-terminal GST; dsDNA, one strand shown
# T8 sequence: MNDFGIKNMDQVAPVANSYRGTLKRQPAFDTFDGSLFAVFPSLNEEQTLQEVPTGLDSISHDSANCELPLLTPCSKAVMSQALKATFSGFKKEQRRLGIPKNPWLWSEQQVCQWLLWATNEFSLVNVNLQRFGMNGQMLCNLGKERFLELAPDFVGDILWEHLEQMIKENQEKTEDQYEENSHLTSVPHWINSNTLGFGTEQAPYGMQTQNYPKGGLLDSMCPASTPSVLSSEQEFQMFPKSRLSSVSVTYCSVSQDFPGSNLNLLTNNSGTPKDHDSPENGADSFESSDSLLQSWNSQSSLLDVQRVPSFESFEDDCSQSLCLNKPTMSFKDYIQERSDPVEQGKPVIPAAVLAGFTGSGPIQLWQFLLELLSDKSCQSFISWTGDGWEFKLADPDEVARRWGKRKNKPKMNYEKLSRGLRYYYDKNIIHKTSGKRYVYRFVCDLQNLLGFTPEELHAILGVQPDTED
# Method in brief: as §1
# SPDEF = target: T9, SPDEF (Homo sapiens, UniProt O95238 1-335); conditions: protein: recombinant; tags: N-terminal GST; dsDNA, one strand shown
# T9 sequence: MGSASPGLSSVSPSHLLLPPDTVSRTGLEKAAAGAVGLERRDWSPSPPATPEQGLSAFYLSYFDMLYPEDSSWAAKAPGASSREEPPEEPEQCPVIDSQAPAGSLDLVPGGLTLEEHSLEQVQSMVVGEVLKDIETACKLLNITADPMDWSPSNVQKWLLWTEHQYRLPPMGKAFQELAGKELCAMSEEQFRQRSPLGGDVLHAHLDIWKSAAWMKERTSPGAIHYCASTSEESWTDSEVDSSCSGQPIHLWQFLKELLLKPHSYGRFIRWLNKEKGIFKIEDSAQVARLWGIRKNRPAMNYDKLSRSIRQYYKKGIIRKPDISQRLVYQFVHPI
# Method in brief: as §1
# ETV7 = target: T10, ETV7 (Homo sapiens, UniProt Q9Y603 1-341); conditions: protein: recombinant; tags: N-terminal GST; dsDNA, one strand shown
# T10 sequence: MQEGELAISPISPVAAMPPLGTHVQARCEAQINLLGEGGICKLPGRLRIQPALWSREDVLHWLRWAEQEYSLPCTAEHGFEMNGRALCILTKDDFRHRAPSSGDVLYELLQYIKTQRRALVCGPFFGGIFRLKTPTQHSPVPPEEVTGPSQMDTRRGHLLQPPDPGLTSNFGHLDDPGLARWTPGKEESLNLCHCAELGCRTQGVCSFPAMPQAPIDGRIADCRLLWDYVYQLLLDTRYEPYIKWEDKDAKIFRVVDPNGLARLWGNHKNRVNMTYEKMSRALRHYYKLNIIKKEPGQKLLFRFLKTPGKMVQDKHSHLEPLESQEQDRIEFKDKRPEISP
# Method in brief: as §1
# ELF5 = target: T11, ELF5 (Homo sapiens, UniProt Q9UKW6-2 1-255); conditions: protein: recombinant; tags: N-terminal GST; dsDNA, one strand shown
# T11 sequence: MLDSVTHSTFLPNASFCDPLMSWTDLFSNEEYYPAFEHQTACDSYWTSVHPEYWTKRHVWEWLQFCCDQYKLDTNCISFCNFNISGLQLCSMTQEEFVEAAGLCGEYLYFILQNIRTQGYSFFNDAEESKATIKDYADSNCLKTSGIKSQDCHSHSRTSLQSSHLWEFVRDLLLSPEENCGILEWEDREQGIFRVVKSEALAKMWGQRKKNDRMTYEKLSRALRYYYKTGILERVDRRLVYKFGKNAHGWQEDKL
# Method in brief: as §1
# ETV3 = target: T12, ETV3 (Homo sapiens, UniProt P41162-2 1-143); conditions: protein: recombinant; tags: N-terminal GST; dsDNA, one strand shown
# T12 sequence: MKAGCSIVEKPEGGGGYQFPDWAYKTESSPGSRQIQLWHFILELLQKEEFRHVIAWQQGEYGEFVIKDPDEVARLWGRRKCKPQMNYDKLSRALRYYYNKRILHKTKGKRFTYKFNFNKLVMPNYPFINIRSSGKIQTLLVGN
# Method in brief: as §1
# ETV6 = ETV6 (Homo sapiens, UniProt P41212 1-452); conditions: protein: recombinant; tags: N-terminal GST; dsDNA, one strand shown
# Method in brief: as §1
# Sequence of ETV6 (P41212 whole entry): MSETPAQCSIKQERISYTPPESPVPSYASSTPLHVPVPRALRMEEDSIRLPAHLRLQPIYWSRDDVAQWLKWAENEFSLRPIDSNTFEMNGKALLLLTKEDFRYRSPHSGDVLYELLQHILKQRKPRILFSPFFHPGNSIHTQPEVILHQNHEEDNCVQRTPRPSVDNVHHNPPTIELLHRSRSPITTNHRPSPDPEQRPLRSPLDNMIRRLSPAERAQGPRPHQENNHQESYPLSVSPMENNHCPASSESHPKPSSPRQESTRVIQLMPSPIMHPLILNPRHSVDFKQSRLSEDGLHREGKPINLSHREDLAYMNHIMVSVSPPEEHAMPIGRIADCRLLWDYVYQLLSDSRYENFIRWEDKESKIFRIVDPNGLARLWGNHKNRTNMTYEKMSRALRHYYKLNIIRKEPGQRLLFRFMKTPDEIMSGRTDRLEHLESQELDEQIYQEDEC
# Sequence of CRX (O43186 whole entry): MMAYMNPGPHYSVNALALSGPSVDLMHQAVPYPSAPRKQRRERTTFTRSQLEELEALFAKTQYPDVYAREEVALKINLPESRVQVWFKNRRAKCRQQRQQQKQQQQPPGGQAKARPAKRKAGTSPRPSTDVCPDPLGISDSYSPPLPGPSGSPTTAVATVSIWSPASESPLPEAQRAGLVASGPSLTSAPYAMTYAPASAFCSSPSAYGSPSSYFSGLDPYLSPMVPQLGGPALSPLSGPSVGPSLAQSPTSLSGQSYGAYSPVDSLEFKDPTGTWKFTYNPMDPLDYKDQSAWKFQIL
# Sequence of HSF1 (Q00613 whole entry): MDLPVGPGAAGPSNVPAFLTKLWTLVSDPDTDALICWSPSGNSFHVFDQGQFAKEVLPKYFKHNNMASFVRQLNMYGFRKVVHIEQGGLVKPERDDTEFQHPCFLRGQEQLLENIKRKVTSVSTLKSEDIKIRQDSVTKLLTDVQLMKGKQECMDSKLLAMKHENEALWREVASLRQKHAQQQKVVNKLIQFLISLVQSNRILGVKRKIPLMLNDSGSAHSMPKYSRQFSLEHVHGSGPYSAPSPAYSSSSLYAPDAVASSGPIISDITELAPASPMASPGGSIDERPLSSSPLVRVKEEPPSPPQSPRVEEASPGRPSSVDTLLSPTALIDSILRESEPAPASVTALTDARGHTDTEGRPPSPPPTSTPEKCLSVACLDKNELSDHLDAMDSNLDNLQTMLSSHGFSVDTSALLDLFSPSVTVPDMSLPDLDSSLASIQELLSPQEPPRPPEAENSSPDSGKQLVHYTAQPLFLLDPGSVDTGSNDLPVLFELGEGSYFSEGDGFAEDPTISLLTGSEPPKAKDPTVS
# Sequence of ELF4 (Q99607 whole entry): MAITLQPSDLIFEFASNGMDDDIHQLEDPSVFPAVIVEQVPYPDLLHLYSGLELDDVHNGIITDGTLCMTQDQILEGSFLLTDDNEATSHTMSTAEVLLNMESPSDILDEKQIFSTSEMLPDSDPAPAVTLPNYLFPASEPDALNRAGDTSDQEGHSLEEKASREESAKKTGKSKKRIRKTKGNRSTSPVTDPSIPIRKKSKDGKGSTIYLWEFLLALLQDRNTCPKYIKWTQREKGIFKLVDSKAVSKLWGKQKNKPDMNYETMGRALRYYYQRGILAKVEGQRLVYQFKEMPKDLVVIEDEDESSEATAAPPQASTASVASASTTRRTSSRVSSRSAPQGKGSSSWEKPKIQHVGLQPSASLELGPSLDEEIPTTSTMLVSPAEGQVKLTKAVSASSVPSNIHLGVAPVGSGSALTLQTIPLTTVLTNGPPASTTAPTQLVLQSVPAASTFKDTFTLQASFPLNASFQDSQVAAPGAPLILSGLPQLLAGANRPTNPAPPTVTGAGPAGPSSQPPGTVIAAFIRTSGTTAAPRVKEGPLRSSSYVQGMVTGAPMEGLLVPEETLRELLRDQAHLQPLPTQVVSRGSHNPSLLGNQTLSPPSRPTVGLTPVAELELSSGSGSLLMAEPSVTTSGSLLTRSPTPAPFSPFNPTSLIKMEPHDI
# Sequence of ETV5 (P41161 whole entry): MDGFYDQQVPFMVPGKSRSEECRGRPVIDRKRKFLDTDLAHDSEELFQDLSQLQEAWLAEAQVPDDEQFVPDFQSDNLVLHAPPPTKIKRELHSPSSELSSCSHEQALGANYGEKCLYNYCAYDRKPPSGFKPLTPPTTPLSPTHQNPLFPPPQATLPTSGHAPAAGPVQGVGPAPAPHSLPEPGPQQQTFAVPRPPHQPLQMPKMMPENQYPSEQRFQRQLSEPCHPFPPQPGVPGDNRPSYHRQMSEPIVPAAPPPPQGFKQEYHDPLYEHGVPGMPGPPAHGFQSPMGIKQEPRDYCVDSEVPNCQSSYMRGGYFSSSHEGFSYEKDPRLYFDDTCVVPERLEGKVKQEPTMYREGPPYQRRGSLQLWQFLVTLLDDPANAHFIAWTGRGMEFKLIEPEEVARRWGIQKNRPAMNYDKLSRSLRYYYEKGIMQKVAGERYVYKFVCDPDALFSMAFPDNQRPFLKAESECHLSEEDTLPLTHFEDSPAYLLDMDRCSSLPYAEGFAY
# Sequence of ETV1 (P50549 whole entry): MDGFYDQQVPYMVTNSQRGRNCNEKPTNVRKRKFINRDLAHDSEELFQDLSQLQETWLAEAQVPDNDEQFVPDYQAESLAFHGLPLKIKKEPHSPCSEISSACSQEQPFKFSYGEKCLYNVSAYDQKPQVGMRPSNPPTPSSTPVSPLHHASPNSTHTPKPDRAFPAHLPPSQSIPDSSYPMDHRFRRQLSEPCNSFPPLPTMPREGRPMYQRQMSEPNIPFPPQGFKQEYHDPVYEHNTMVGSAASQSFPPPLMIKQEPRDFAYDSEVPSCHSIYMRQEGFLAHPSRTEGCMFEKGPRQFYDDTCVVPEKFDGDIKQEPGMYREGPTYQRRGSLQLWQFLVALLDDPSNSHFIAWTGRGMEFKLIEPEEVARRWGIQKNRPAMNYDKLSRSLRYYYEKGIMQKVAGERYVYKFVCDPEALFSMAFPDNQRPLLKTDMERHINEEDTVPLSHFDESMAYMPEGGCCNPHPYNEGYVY
sequence,measurement,setting,value
TTACTG,binding signal,FEV,"1.04 fold enrichment (6-mer frequency, TF over GST control)"
same,binding signal,ETV5,"1.15 fold enrichment (6-mer frequency, TF over GST control)"
same,binding signal,HSF1,"1.52 fold enrichment (6-mer frequency, TF over GST control)"
same,binding signal,SPIC,"1.18 fold enrichment (6-mer frequency, TF over GST control)"
same,binding signal,ELF4,"1.11 fold enrichment (6-mer frequency, TF over GST control)"
same,binding signal,ELK4,"1.16 fold enrichment (6-mer frequency, TF over GST control)"
same,binding signal,ETV2,"1.12 fold enrichment (6-mer frequency, TF over GST control)"
same,binding signal,ELF3,"1.21 fold enrichment (6-mer frequency, TF over GST control)"
same,binding signal,CRX,"1.84 fold enrichment (6-mer frequency, TF over GST control)"
same,binding signal,ETV1,"1.01 fold enrichment (6-mer frequency, TF over GST control)"
same,binding signal,ERF,"1.2 fold enrichment (6-mer frequency, TF over GST control)"
same,binding signal,ETV3L,"1.04 fold enrichment (6-mer frequency, TF over GST control)"
same,binding signal,ETS2,"1.09 fold enrichment (6-mer frequency, TF over GST control)"
same,binding signal,SPDEF,"1.07 fold enrichment (6-mer frequency, TF over GST control)"
same,binding signal,ETV7,"1.14 fold enrichment (6-mer frequency, TF over GST control)"
same,binding signal,ELF5,"1.02 fold enrichment (6-mer frequency, TF over GST control)"
same,binding signal,ETV3,"1.21 fold enrichment (6-mer frequency, TF over GST control)"
same,binding signal,ETV6,"1.17 fold enrichment (6-mer frequency, TF over GST control)"
